# VLA-4 inh = inhibition in a human VLA-4 binding assay; 330,000 compounds, 0.2% hits; P13612; inhibition, % (about 7 µM as worked out from the volumes in the protocol); VLA-4 expressing cells, ligand binding flow cytometry; in the data active = inhibition above about 50%
# NR1D1 modulator = modulates human Rev-erb alpha binding to DNA | Rev-erbα–FITC-DNA binding, fluorescence polarization, 90 min | activity, % at 10 µM | 370,000 compounds, 0.79% hits | AID 1259318 | P20393;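 active = activity above about 14%, limit read from the data; passing the limit was not always enough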;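 note: 0% = DMSO wells with 35 nM protein and 100% = DMSO wells with 750 nM protein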
# Exocytosis inh = blocks lytic granule exocytosis | 360,000 compounds, 0.66% hits | TALL-104 LAMP-1 surface exposure, flow cytometry; cells stimulated with thapsigargin and PMA | inhibition, % at 10 µM;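 active = inhibition above about 55%, limit read from the data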
# PG9 binder = binds the HIV-1 gp120 antibody PG9; 360,000 compounds, 0.43% hits; TR-FRET gp120-PG9 antibody binding; inhibition, % at 6.7 µM; in the data active = inhibition above about 8.5%
# ABCB6 inh MLPCN = inhibitors of human ABC transporter ABCB6. fluorescence ratio to DMSO, % at 10 µM. K562-ABCB6 porphyrin accumulation, flow cytometry, 1 h; stronger effect = lower value. Q9NP58. 360,000 compounds, 0.19% hits;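 active = fluorescence ratio to DMSO below 75%, the collection mean minus 3 SD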;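 note: signal is porphyrin accumulated inside mitochondria; 100% equals median channel fluorescence of DMSO control wells; lower ratio means ABCB6 inhibition with less porphyrin fluorescence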
# PG9 binder conf = confirmation of small molecules binding HIV-1 gp120 antibody PG9. TR-FRET PG9 antibody binding, biochemical. AID 651571. shares compounds with PG9 binder. 1,500 compounds, 90% hits. inhibition, % at 6.7 µM; in the data active = inhibition above about 9%
# PGV04 Ab binding = PGV04 control antibody binding, counter-screen | 1,500 compounds, 95% hits | inhibition, % at 6.7 µM | shares compounds with PG9 binder | TR-FRET PGV04 antibody-gp120 binding, biochemical; in the data active = inhibition above about 9.5%
# PG9 binder DR = small molecules binding HIV-1 gp120 antibody PG9. shares compounds with PG9 binder. TR-FRET PG9 antibody-gp120 binding inhibition. IC50, µM. 95 tested, under 10 active; in the data active = IC50 below about 10 µM
# PGV04 DR counter = PGV04 binding, dose response counter-screen; shares compounds with PG9 binder; TR-FRET binding to control antibody PGV04; IC50, µM; 95 compounds, 20% hits; AID 651937
# PG126 binding DR = binds control antibody PG126 in PG9 counter-screen | IC50, µM | 95 compounds, 20% hits | TR-FRET binding to antibody PG126, counterscreen | shares compounds with PG9 binder
# Starred values were filed as active, the others as inactive; i = inactive; x = no result shown. Sampled rows, rich in hits. Any-hit rate of the full collection: about 2%. Cut-off read from the data, not from the text of the source, unless noted: active = IC50 below about 9 µM; inactive = the rest.
SMILES,VLA-4 inh,NR1D1 modulator,Exocytosis inh,PG9 binder,ABCB6 inh MLPCN,PG9 binder conf,PGV04 Ab binding,others
CCC[C@H]1[C@@H](OC(=O)NCc2cccs2)CC[C@@]23CCCN2C(=O)CCC[C@@H]13,x,6,x,x,x,x,x,
C#CCNC(=O)c1cc2c(Br)ccc(Br)c2nc1N,x,4,-7,17*,96,18*,22*,
Cc1cc(C)c2c(=N)c3ccccc3n(CCCCCCCCn3c4ccccc4c(=N)c4c(C)cc(C)nc43)c2n1,x,-28,22,9.7*,93,28*,33*,
O=C(OCCN1CCCC12CCC(c1ccccc1)CC2)c1ccccc1 (stereo not drawn),x,2,x,x,x,x,x,
Nc1nc2ccc(Cl)cc2cc1C(=O)NCc1ccccc1Br,x,-4,x,x,x,x,x,
CCOc1cc(-c2noc(CCC(=O)NCC3CCCO3)n2)ccc1OC (stereo not drawn),-5,-1,-4,-1,99,x,x,
COCCCN1C(=O)[C@H](CC(=O)NCC23CC4CC(CC(C4)C2)C3)[C@]2(C(=O)OC)CCCCC=C12,x,4,x,x,x,x,x,
Cc1cn(-c2ccc(Br)cc2)[nH]c1=O,8,-3,-2,10.0*,101,19*,21*,
COC(=O)[C@]12C[C@H](CC(=O)NCc3ccccc3)C(=O)N(CCc3ccc(OC)c(OC)c3)C1=C[C@H](COCc1ccccc1)O[C@@H]2C,x,-3,x,x,x,x,x,
Cc1ccc2c(N)c(C#N)sc2n1,-13,0,2,0,97,x,x,
CCOC(=O)c1c(N)sc(N)c1C(=O)OCC,19,2,5,-8,100,x,x,
CCOC(=O)c1c(N)sc(=S)c2c1CCC2,-7,-6,-1,9.5*,93,6,10*,
Cc1ccc2c(CC(=O)OCc3cc(=O)n4c(n3)sc3ccccc34)coc2c1,20,-6,0,3,96,x,x,
COCCN1CCC(CO)C1 (stereo not drawn),x,-2,-3,10*,87,8,11*,
CCOc1ccc(Br)cc1C(=O)Nc1ccc(C(=O)NCC(C)C)cc1,8,6,10,24*,94,24*,31*,
COCCNC(=O)c1cc(-c2cccnc2)nc2ccc(Br)cc12,-12,-3,3,8.6*,99,8,14*,
COC(=O)C1CCN(C(=O)C2CC(=O)N(c3ccc(OC)cc3)C2c2ccc(OC)cc2)CC1 (stereo not drawn),x,-6,x,x,x,x,x,
COCC(=O)N1CCN(C(=O)C(=O)c2cccc(C(F)(F)F)c2)CC1,x,4,x,1,x,x,x,
CN1CCCN(C(=O)CSc2nnc(-c3cccnc3)n2C2CCCCC2)CC1,x,0,x,x,x,x,x,
NC(Cc1ccc(O)cc1)C(=O)NN=Cc1ccccc1Cl (stereo not drawn),x,-6,x,1,x,x,x,
COc1ccc(NC(=O)c2oc3ccccc3c2NC(=O)C2CC2)cc1,4,18,1,12*,91,9.0*,9,PG9 binder DR=>67;PGV04 DR counter=i;PG126 binding DR=i
CC(=O)c1ccc(N2CCN(S(=O)(=O)c3ccc4c(c3)NC(=O)CC(=O)N4)CC2)cc1,5,7,-1,13*,105,17*,30*,
CC(C)[C@H](NC(=O)Cc1ccccc1)C(=O)OCc1cc(=O)n2c(n1)sc1ccccc12,10,-9,10,9.6*,98,17*,21*,
COc1cc(NC(=O)C2CCCN(S(=O)(=O)c3ccc(Br)s3)C2)cc(OC)c1 (stereo not drawn),x,1,x,x,x,x,x,
CSCCC(Nc1ncnc2ccc(Br)cc12)C(=O)O (stereo not drawn),0,2,1,13*,97,20*,20*,
COc1ccc(-c2noc(CCC(=O)NCC3CCCO3)n2)cc1OC (stereo not drawn),0,0,-1,11*,94,4,7,

# Screening data from PubChem.
